Some test systems named below: SR leukemia; RPMI-8226 leukemia; OVCAR-8 ovarian; OVCAR-5 ovarian; OVCAR-4 ovarian; IGROV1 ovarian; OVCAR-3 ovarian; HS 578T breast; NCI/ADR-RES ovarian; T-47D breast; BT-549 breast; MDA-MB-435 melanoma; SW-620 colon; MCF7 breast; HCT-116 colon; HCC-2998 colon; KM12 colon; SK-OV-3 ovarian.
Common to all, as to assay: NCI-60 one-dose screen, 48 h (100 = growth as untreated, 0 = no growth, -100 = all killed)
Holding throughout (conditions): 10 µM unless noted

About 83,000 compounds went through this panel and 20% of them were active in at least one assay; those are over-represented in the sample as a whole.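 Treatment: one concentration, 48 hours, 96-well format. Scoring: percent growth, with anything below 10 considered active.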 Unmarked numbers belong to inactive results. Active and inactive are the calls of the source.

As for `COc1ccc2c(c1)CC[C@@H]1[C@@H]2CC[C@]2(C)C3C(=CC(COC(C)=O)C4C(=O)N(c5ccc(Cl)cc5)C(=O)C43)C[C@@H]12` (stereo not given in full), the growth in the assay on SR leukemia is 35.4%; in the assay on RPMI-8226 leukemia it was 61.8%; in the assay with OVCAR-8 ovarian it was 107%; in the assay with OVCAR-5 ovarian, 78.4%; with OVCAR-4 ovarian, 101%; in the assay with IGROV1 ovarian it was 119%. For the same compound, the growth in the assay on OVCAR-3 ovarian was 110%; with HS 578T breast it was 110%; in the assay on NCI/ADR-RES ovarian it was 102%; in the assay on T-47D breast it was 105%; in the assay on BT-549 breast, 116%; in the assay with MDA-MB-435 melanoma, 111%. The growth was 104% in the assay on SW-620 colon; 108% in the assay with MCF7 breast; 85.2% in the assay with HCT-116 colon; 92.9% with HCC-2998 colon; 102% in the assay with KM12 colon.

`O=C1C=CC2(O)OC/C(=C\c3ccccc3)C(O)=C2C1=O` (stereo not given): the growth in the assay on SR leukemia was 6.55% (active); with RPMI-8226 leukemia it was 0.943% (active); with OVCAR-8 ovarian, 8.41% (active); with OVCAR-5 ovarian it was 29.3%; in the assay with OVCAR-4 ovarian, 30.4%; in the assay on IGROV1 ovarian, -13% (active). Also, the growth is 11.7% with OVCAR-3 ovarian; 39% with HS 578T breast; 16.7% with NCI/ADR-RES ovarian; -19.8% (active) with T-47D breast; -1.66% (active) in the assay on BT-549 breast; 15.8% with MDA-MB-435 melanoma. In addition, the growth in the assay with SW-620 colon is 5.52% (active); in the assay on MCF7 breast, 23.4%; in the assay with HCT-116 colon, -9.7% (active); in the assay on KM12 colon it was -16.9% (active).

For `CCOC(=O)c1cn2ncnc(Oc3ccc(NC(=O)NC4CC4)c(Cl)c3)c2c1C`, the growth is 77.5% in the assay on SR leukemia; 61.3% with RPMI-8226 leukemia; 98.6% with OVCAR-8 ovarian; 108% in the assay on OVCAR-5 ovarian; 53.2% with OVCAR-4 ovarian; 87.6% with IGROV1 ovarian. Moreover, the growth in the assay on OVCAR-3 ovarian is 107%; with HS 578T breast, 100%; in the assay on NCI/ADR-RES ovarian, 90.3%; in the assay with T-47D breast it was 71.9%; in the assay with BT-549 breast it was 96.1%; with MDA-MB-435 melanoma, 96.4%. For the same compound, the growth was 97.1% in the assay on SW-620 colon, 90.5% in the assay on MCF7 breast, 95.1% with HCT-116 colon and 102% with KM12 colon.

On to `CCN(CC)CCCNc1cc(OC)c(OC)c2cccnc12`, for which the growth with SR leukemia is 41.5%; with RPMI-8226 leukemia it was 74.4%; with OVCAR-8 ovarian, 65.1%; in the assay on OVCAR-5 ovarian it was 112%; in the assay on OVCAR-4 ovarian, -10.1% (active); with SK-OV-3 ovarian, 56.3%. Besides, the growth is 30.9% with OVCAR-3 ovarian; 74.3% with HS 578T breast; 76.6% in the assay on NCI/ADR-RES ovarian; 33.8% with T-47D breast; 81.2% in the assay with BT-549 breast; 42.3% in the assay with MDA-MB-435 melanoma. The growth in the assay with SW-620 colon was 58.4%; in the assay with MCF7 breast, 31.4%; in the assay on HCT-116 colon, 9.79% (active); in the assay with HCC-2998 colon it was 76.1%; with KM12 colon, 84.1%.

Regarding `O=C1/C(=C/c2ccccn2)SC(=S)N1N1CCOCC1`, the growth in the assay with SR leukemia was 108%; in the assay on RPMI-8226 leukemia, 105%; in the assay with OVCAR-8 ovarian it was 98.9%; with OVCAR-5 ovarian, 97.9%; in the assay on OVCAR-4 ovarian, 107%; in the assay with SK-OV-3 ovarian, 101%. The growth is 99.5% in the assay with OVCAR-3 ovarian; 96.7% in the assay with HS 578T breast; 99.4% with T-47D breast; 99.9% in the assay with BT-549 breast; 103% in the assay with MDA-MB-435 melanoma; 97.6% with SW-620 colon. The growth is 87.4% in the assay with MCF7 breast, 104% in the assay with HCT-116 colon, 97.7% in the assay on HCC-2998 colon and 103% with KM12 colon.

For the compound `COc1ccc(/C=C/C(c2cc(OC)c(OC)c(OC)c2)n2cncn2)cc1O` (stereo not given), the growth with SR leukemia was 5.67% (active); with RPMI-8226 leukemia, 19.9%; with OVCAR-8 ovarian, 16%; with OVCAR-5 ovarian it was 86.5%; in the assay with OVCAR-4 ovarian it was 83.5%; in the assay with IGROV1 ovarian it was 50.5%. Further, the growth in the assay on OVCAR-3 ovarian is 15.7%; with HS 578T breast, 28.5%; in the assay on NCI/ADR-RES ovarian, 10.8%; in the assay with T-47D breast, 34.4%; in the assay on BT-549 breast, 36.6%; in the assay on MDA-MB-435 melanoma, -33% (active). In addition, the growth is 27.6% in the assay on SW-620 colon; 21.2% in the assay with MCF7 breast; 10.5% in the assay with HCT-116 colon; 67.7% in the assay with HCC-2998 colon; 26.7% in the assay with KM12 colon.

As for `COc1ccc2c(c1)C(C)Cc1c(ncnc1-n1cnc3cc(C)ccc31)N2C` (stereo not given), the growth with SR leukemia is -0.883% (active); in the assay with RPMI-8226 leukemia, 11.9%; in the assay with OVCAR-8 ovarian, 9.01% (active); in the assay with OVCAR-5 ovarian, 78.1%; in the assay on OVCAR-4 ovarian, 58.2%; in the assay with IGROV1 ovarian, 27.5%. For the same compound, the growth was 6.09% (active) in the assay on OVCAR-3 ovarian; 36.2% with HS 578T breast; 6.69% (active) in the assay with NCI/ADR-RES ovarian; 44.6% in the assay with T-47D breast; -3.64% (active) with BT-549 breast; -17.5% (active) with MDA-MB-435 melanoma. Also, the growth was 25% with SW-620 colon; 16.1% in the assay with MCF7 breast; 6.84% (active) in the assay on HCT-116 colon; 10.7% in the assay with HCC-2998 colon; 12.2% with KM12 colon.

As to `COC(=O)[C@@]1(C)CC[C@]2(C)CC[C@]3(C)C4=CC=C5C(=CC(=O)C(O)=C5C)[C@]4(C)[C@@H](O)C[C@@]3(C)[C@@H]2C1`, the growth with SR leukemia is -6.62% (active); in the assay with RPMI-8226 leukemia, 3.73% (active); in the assay with OVCAR-8 ovarian, 4.47% (active); in the assay with OVCAR-5 ovarian, 66.7%; with OVCAR-4 ovarian, 34%; in the assay on IGROV1 ovarian, -46.8% (active). Further, the growth is -16.6% (active) in the assay on OVCAR-3 ovarian; 27.4% with HS 578T breast; 49% with NCI/ADR-RES ovarian; -13.7% (active) in the assay on T-47D breast; 35.5% in the assay with BT-549 breast; 15.9% in the assay on MDA-MB-435 melanoma. The growth was -10.4% (active) in the assay on SW-620 colon; 17.6% in the assay with MCF7 breast; 0.149% (active) with HCT-116 colon; 37.7% in the assay on HCC-2998 colon; 77.6% in the assay on KM12 colon.

`C=C[C@@]1(C)CC(=O)[C@@H](C(C)(C)c2cn(C)c3ccc(Br)cc23)C[C@@H]1O[Si](C)(C)C(C)(C)C`: the growth in the assay with SR leukemia is 103%; in the assay on RPMI-8226 leukemia, 87.5%; with OVCAR-8 ovarian, 101%; with OVCAR-5 ovarian, 106%; in the assay on OVCAR-4 ovarian, 94.2%; with IGROV1 ovarian it was 112%. For the same compound, the growth with OVCAR-3 ovarian is 103%; in the assay on HS 578T breast, 112%; with NCI/ADR-RES ovarian, 101%; in the assay with T-47D breast, 89.6%; in the assay on BT-549 breast, 111%; in the assay with MDA-MB-435 melanoma it was 101%. The growth with SW-620 colon was 97.3%; with MCF7 breast, 80.1%; in the assay with HCT-116 colon, 89.7%; in the assay with HCC-2998 colon, 109%; in the assay with KM12 colon it was 100%.

The values are drawn from PubChem BioAssay (NCI).
